The source of these data is publication PMC6451091, “NextPBM: a platform to study cell-specific transcription factor binding and cooperativity”.

In all, about 3,700 sequences were measured (“z-score”: median about 4, highest 2% from about 8.4 on). The sample holds the highest values, similar sequences and a random draw of the others, so the mix is not that of the screen.

Test [1] has as its target PU.1 (IVT) (UniProt P17947 1-270). In words: protein-binding microarray (PBM); 20 mM HEPES pH 7.9, 100 mM NaCl, 1 mM DTT, 0.2 mg/mL BSA, 0.02% Triton X-100, 2% milk, 0.4 mg/mL salmon testes DNA; 1 h; temperature not stated; high values mean tight binding. As to conditions: dsDNA, one strand shown. In a few lines:
(§1)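 PU.1, full-length and untagged, came from coupled human in vitro transcription/translation and was bound for 1 h to double-stranded DNA microarrays of 20-bp genomic sites and single-nucleotide variants in HEPES pH 7.9, 100 mM NaCl, 2% milk and salmon testes DNA. After antibody detection, the values were taken as z-scores of scanned fluorescence normalised by linear regression.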

The target is the same in test [2]. The test is described as above. The note with it: dsDNA, one strand shown. The method in brief:
as §1
This is another data set of the same source.

Take “GCCTAGCACAAAAAGAGGAAGTGCTACTTGTGCTAGGTCTTGATTCGCTTGACGCTGCTG”: in the test with PU.1 (IVT) [1], the binding signal is 8.88 z-score.

“GCCTAGCACAAAAAGAGGAAGAGAAACTTGTGCTAGGTCTTGATTCGCTTGACGCTGCTG”: in the test with PU.1 (IVT) [1], the binding signal came out at 6.04 z-score. Sequence “GCCTAGCACAAAAAGAGGAAGTCATTCTTGTGCTAGGTCTTGATTCGCTTGACGCTGCTG” returned a binding signal with PU.1 (IVT) [1] of 8.71 z-score. Turning to “GCCTAGCACAAAAACAGGAAGTCCTATTCGTGCTAGGTCTTGATTCGCTTGACGCTGCTG”, in the test with PU.1 (IVT) [1], the binding signal was found to be 7.91 z-score. For “GCCTAGCACAAAAAGAGGAAGTCCTATTTGTGCTAGGTCTTGATTCGCTTGACGCTGCTG”, the binding signal with PU.1 (IVT) [1] worked out at 8.54 z-score. “GCCTAGCACAAAAAGAGGAAGAGGCGCTTGTGCTAGGTCTTGATTCGCTTGACGCTGCTG” displayed a binding signal in the test with PU.1 (IVT) [1] of 5.63 z-score.

For the sequence “GCCTAGCACAAAAATAGGAAATGAAAGTAGTGCTAGGTCTTGATTCGCTTGACGCTGCTG”, the binding signal with PU.1 (IVT) [2] was determined as 3 z-score. With “GCCTAGCACGAAAGAGGGAAGTGGGCATAGTGCTAGGTCTTGATTCGCTTGACGCTGCTG”, the binding signal with PU.1 (IVT) [1] came out at 4.48 z-score.

Take “GCCTAGCACGCAGGGAGGAAGTGGGGAAGGTGCTAGGTCTTGATTCGCTTGACGCTGCTG”: the binding signal with PU.1 (IVT) [2] was 3.42 z-score. In the test with PU.1 (IVT) [1], “GCCTAGCACCAAAAAGGGAAGTGCATGCTGTGCTAGGTCTTGATTCGCTTGACGCTGCTG” registered a binding signal of 6.52 z-score. For the sequence “GCCTAGCACAGCATGAGGAAGTGTCAGATGTGCTAGGTCTTGATTCGCTTGACGCTGCTG”, the binding signal with PU.1 (IVT) [2] was 4.45 z-score. The sequence “GCCTAGCACTTGAAAAGGAAGTGCAACAAGTGCTAGGTCTTGATTCGCTTGACGCTGCTG” registered a binding signal with PU.1 (IVT) [1] of 2.73 z-score. The sequence “GCCTAGCACTGAAAGAGGAACTCTCACATGTGCTAGGTCTTGATTCGCTTGACGCTGCTG” displayed a binding signal in the test with PU.1 (IVT) [1] of 4.89 z-score. Still for that read-out and setting: under “GCCTAGCACAAAAAGAGGAAGTGCTTTTCGTGCTAGGTCTTGATTCGCTTGACGCTGCTG” stands 8.49 z-score; under “GCCTAGCACAAAAAGAGGAAGTCTTTTATGTGCTAGGTCTTGATTCGCTTGACGCTGCTG”, 8.71 z-score.

Sequence “GCCTAGCACAAAAGAAGGAAGTGGTTTATGTGCTAGGTCTTGATTCGCTTGACGCTGCTG” returned a binding signal with PU.1 (IVT) [2] of 6.15 z-score. On to “GCCTAGCACCAAAAGAGGAAGTCATTTATGTGCTAGGTCTTGATTCGCTTGACGCTGCTG”, for which the binding signal with PU.1 (IVT) [1] was 8.11 z-score. With “GCCTAGCACAACAAGAGGAAGTGGCTTTCGTGCTAGGTCTTGATTCGCTTGACGCTGCTG”, in the test with PU.1 (IVT) [1], the binding signal is 5.51 z-score. With “GCCTAGCACAAAAAGAGGAAGAGGAATAGGTGCTAGGTCTTGATTCGCTTGACGCTGCTG”, the binding signal with PU.1 (IVT) [2] turned out to be 5.98 z-score.

As to “GCCTAGCACAAAAAAAGGAAGTGGTGGTTGTGCTAGGTCTTGATTCGCTTGACGCTGCTG”, the binding signal in the test with PU.1 (IVT) [1] came to 6.87 z-score. Take “GCCTAGCACAAAAAGAGGAAGTCGTTTTCGTGCTAGGTCTTGATTCGCTTGACGCTGCTG”: the binding signal with PU.1 (IVT) [1] was 8.57 z-score. In the test with PU.1 (IVT) [2], “GCCTAGCACAAAAGGAGGAAGTGGTTACAGTGCTAGGTCTTGATTCGCTTGACGCTGCTG” showed a binding signal of 6.37 z-score. Take “GCCTAGCACAAAAAGAGGAAGTGGTTGTCGTGCTAGGTCTTGATTCGCTTGACGCTGCTG”: the binding signal with PU.1 (IVT) [1] was 8.71 z-score.

“GCCTAGCACAAAAAAAGGAAGTCAAAGTCGTGCTAGGTCTTGATTCGCTTGACGCTGCTG”: the binding signal with PU.1 (IVT) [1] is 6.75 z-score. In turn, “GCCTAGCACAAAAAGAGGAAGAGAGAAAAGTGCTAGGTCTTGATTCGCTTGACGCTGCTG” had a binding signal with PU.1 (IVT) [2] of 5.63 z-score. Consider “GCCTAGCACTATTTGAGGAAGTGTGAGAAGTGCTAGGTCTTGATTCGCTTGACGCTGCTG”, for which the binding signal with PU.1 (IVT) [1] came to 5.91 z-score. The sequence “GCCTAGCACTAAAGAGGGAAGTGGGAGCCGTGCTAGGTCTTGATTCGCTTGACGCTGCTG” had a binding signal with PU.1 (IVT) [1] of 3.74 z-score. For the sequence “GCCTAGCACGGAAAGTGGAACTGAAACTTGTGCTAGGTCTTGATTCGCTTGACGCTGCTG”, the binding signal with PU.1 (IVT) [2] came to 1.93 z-score. As for “GCCTAGCACGAAAAGAGGATGTGGATCTGGTGCTAGGTCTTGATTCGCTTGACGCTGCTG”, in the test with PU.1 (IVT) [2], the binding signal came to 3.52 z-score. With “GCCTAGCACAAAAACAGGAACTGGCCAGGGTGCTAGGTCTTGATTCGCTTGACGCTGCTG”, in the test with PU.1 (IVT) [2], the binding signal turned out to be 5.89 z-score. With “GCCTAGCACCGAATGAGGAACTGATGCGGGTGCTAGGTCTTGATTCGCTTGACGCTGCTG”, the binding signal in the test with PU.1 (IVT) [2] is 5.03 z-score. “GCCTAGCACAAAAAGAGGAAGTCAAATTAGTGCTAGGTCTTGATTCGCTTGACGCTGCTG” had a binding signal in the test with PU.1 (IVT) [1] of 8.57 z-score. “GCCTAGCACGAAAAGAGGAAGTCAGATTAGTGCTAGGTCTTGATTCGCTTGACGCTGCTG” had a binding signal with PU.1 (IVT) [1] of 8.07 z-score. Take “GCCTAGCACAAAAAGAGGAAGTCAAATAAGTGCTAGGTCTTGATTCGCTTGACGCTGCTG”: the binding signal with PU.1 (IVT) [1] is 8.51 z-score. On to “GCCTAGCACAATAAGAGGAAGTCAAAATAGTGCTAGGTCTTGATTCGCTTGACGCTGCTG”, for which, in the test with PU.1 (IVT) [2], the binding signal was determined as 6.65 z-score. On to “GCCTAGCACGAAAAGAGGAAGTCACATTAGTGCTAGGTCTTGATTCGCTTGACGCTGCTG”, for which the binding signal with PU.1 (IVT) [1] amounted to 8.62 z-score. Regarding “GCCTAGCACAAAAAGAGGAAGTCAAATTGGTGCTAGGTCTTGATTCGCTTGACGCTGCTG”, the binding signal in the test with PU.1 (IVT) [1] was 8.3 z-score. In turn, “GCCTAGCACAAAAAAAGGAAGTGGAATTAGTGCTAGGTCTTGATTCGCTTGACGCTGCTG” registered a binding signal with PU.1 (IVT) [1] of 6.73 z-score. In turn, “GCCTAGCACGAGAAGAGGAAGTCAAATAAGTGCTAGGTCTTGATTCGCTTGACGCTGCTG” registered a binding signal with PU.1 (IVT) [2] of 5.64 z-score. Regarding “GCCTAGCACGAAAAGAGGAAGTCACATTGGTGCTAGGTCTTGATTCGCTTGACGCTGCTG”, the binding signal with PU.1 (IVT) [1] came to 8.32 z-score. In the test with PU.1 (IVT) [1], “GCCTAGCACGAAAAGAGGAAGTCAAAATAGTGCTAGGTCTTGATTCGCTTGACGCTGCTG” registered a binding signal of 8.29 z-score.

Regarding “GCCTAGCACGAAATGAGGAAGTCAAATTAGTGCTAGGTCTTGATTCGCTTGACGCTGCTG”, the binding signal with PU.1 (IVT) [1] was 7.71 z-score. For the sequence “GCCTAGCACGAAAAGAGGAAGTCAAATTAGTGCTAGGTCTTGATTCGCTTGACGCTGCTG”, the binding signal with PU.1 (IVT) [1] is 8.43 z-score.
